The results in this text go back to PubChem BioAssay.

Unmarked numbers belong to inactive results. The source made the active and inactive calls.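 Rule for the calls: active = thallium flux through the channel raised or lowered by more than 3 SD from vehicle-only wells, actives on both sides; inactive = the rest.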

The first experiment concerns F380Y/beta4. Description: BK channel mutant inhibitors and activators – cell-based, U2OS BacMam, thallium flux, beta subunits, selectivity assay, profiling panel (AID 1259406).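 Note: initial slope of Thallos dye fluorescence rise after thallium is added; log ratio against the mean of 0.3% DMSO vehicle wells on the same plate.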 The conditions noted are these: U2OS BacMam BK variants, at 30 µM.
Consider `O=C1N=C(O)CN1N=Cc1ccc(-c2ccc([N+](=O)[O-])cc2)o1`, for which the log fold change Tl+ flux was -0.0396.

Regarding `CC(=O)O[C@@]12CO[C@@H]1C[C@H](O)[C@@]1(C)C(=O)[C@H](O)C3=C(C)[C@@H](OC(=O)[C@H](O)[C@@H](NC(=O)OC(C)(C)C)c4ccccc4)C[C@](O)([C@@H](OC(=O)c4ccccc4)[C@H]21)C3(C)C`, the log fold change Tl+ flux was -0.0802. Still for that read-out and setting: the figure for `CC1c2cccc(O)c2C(O)=C2C(=O)[C@]3(O)C(O)=C(C(N)=O)C(=O)[C@@H](N(C)C)[C@@H]3C[C@@H]21` (some centres not stated) is -0.0368.

As to `CO[C@H]1C=CO[C@@]2(C)Oc3c(C)c(O)c4c(O)c(c(C=NN5CCN(C6CCCC6)CC5)c(O)c4c3C2=O)NC(=O)C(C)=CC=C[C@H](C)[C@H](O)[C@@H](C)[C@@H](O)[C@@H](C)[C@H](OC(C)=O)[C@@H]1C`, the log fold change Tl+ flux was 0.177 (active).

On to `C=CC1=C(C(=O)O)N2C(=O)[C@@H](NC(=O)C(=NO)c3csc(N)n3)[C@H]2SC1`, for which the log fold change Tl+ flux is 0.0162. In the case of `C[C@H]1O[C@@H](O[C@H]2[C@@H](O)C[C@H](O[C@H]3[C@@H](O)C[C@H](O[C@H]4CC[C@@]5(C)[C@H](CC[C@@H]6[C@@H]5C[C@@H](O)[C@]5(C)C(C7=CC(=O)OC7)CC[C@]65O)C4)O[C@@H]3C)O[C@@H]2C)C[C@H](O)[C@@H]1O` (some centres not stated), the log fold change Tl+ flux is -0.0566. On the same count and under the same terms, the figure for `CON=C(C(=O)N[C@@H]1C(=O)N2C(C(=O)O)=C(COC(N)=O)CS[C@H]12)c1ccco1` is -0.0173; for `Cc1cc(=O)oc2cc(NC(=O)C3CCC(=O)N3)ccc12` (configuration not stated) it is 0.0184. Regarding `N[C@@H](C(=O)N[C@@H]1C(=O)N2C(C(=O)O)=C(CSc3cn[nH]n3)CS[C@H]12)c1ccc(O)cc1` (tested in a mixture with another compound), the log fold change Tl+ flux was -0.0478.

For `CN1CCN2c3ncccc3Cc3ccccc3[C@@H]2C1`, the log fold change Tl+ flux is 0.0496. As to `C=CC[C@@H]1C=C(C)C[C@H](C)C[C@H](OC)[C@H]2O[C@@](O)(C(=O)C(=O)N3CCCC[C@H]3C(=O)O[C@H](/C(C)=C/[C@@H]3CC[C@@H](O)[C@H](OC)C3)[C@H](C)[C@@H](O)CC1=O)[C@H](C)C[C@@H]2OC`, the log fold change Tl+ flux was 0.109 (active).

In the case of `CO[C@H]1C=CO[C@@]2(C)Oc3c(C)c(O)c4c(O)c(c5c(c4c3C2=O)NC2(CCN(CC(C)C)CC2)N=5)=NC(=O)C(C)=CC=C[C@H](C)[C@H](O)[C@@H](C)[C@@H](O)[C@@H](C)[C@H](OC(C)=O)[C@@H]1C`, the log fold change Tl+ flux is -0.0911.

`CN(C)S(=O)(=O)c1ccc2c(c1)/C(=C\CCN1CCNCC1)c1ccccc1S2`: the log fold change Tl+ flux was -0.0323. `C[C@]12C=CC(=O)C=C1CC[C@@H]1[C@@H]2[C@@H](O)C[C@@]2(C)[C@H]1CC[C@]2(O)C(=O)COC(=O)CCC(=O)O`: the log fold change Tl+ flux was -0.00342. For `CO[C@H]1C=CO[C@@]2(C)Oc3c(C)c(O)c4c(O)c(c5c(nc6cc(C)ccn65)c4c3C2=O)NC(=O)C(C)=CC=C[C@H](C)[C@H](O)[C@@H](C)[C@@H](O)[C@@H](C)[C@H](OC(C)=O)[C@@H]1C`, the log fold change Tl+ flux was -0.508 (active). On the same count and under the same terms, the figure for `CC(C)CC(NC(=O)C(COC(C)(C)C)NC(=O)C(Cc1ccc(O)cc1)NC(=O)C(CO)NC(=O)C(Cc1c[nH]c2ccccc12)NC(=O)C(Cc1cnc[nH]1)NC(=O)C1CCC(=O)N1)C(=O)N[C@@H](CCCN=C(N)N)C(=O)N1CCCC1C(=O)NNC(N)=O` (some centres not stated) is 0.00509. Regarding `CCN(CC)CCOc1ccc(C(=C(Cl)c2ccccc2)c2ccccc2)cc1`, the log fold change Tl+ flux is -0.059. For the molecule `CO[C@H]1/C=C/O[C@@]2(C)Oc3c(C)c(O)c4c(O)c(c(C=NN5CCN(C6CCCC6)CC5)c(O)c4c3C2=O)NC(=O)/C(C)=C\C=C\[C@H](C)[C@H](O)[C@@H](C)[C@@H](O)[C@@H](C)[C@H](OC(C)=O)[C@@H]1C`, the log fold change Tl+ flux is 0.152 (active). On the same count and under the same terms, for `O=C1CN(N=Cc2ccc([N+](=O)[O-])o2)C(=O)N1` the value was -0.00406; for `C=CC1=C(C(=O)O)N2C(=O)[C@@H](NC(=O)C(=NOCC(=O)O)c3csc(N)n3)[C@H]2SC1`, 0.0293; for `COCC1=C(C(=O)OC(C)OC(=O)OC(C)C)N2C(=O)[C@@H](NC(=O)C(=NOC)c3csc(N)n3)[C@H]2SC1` (some centres not stated), 0.0327.

For a further experiment, the target named is Calcium-activated potassium channel subunit alpha-1 (Homo sapiens) + Leucine-rich repeat-containing protein 26 (Homo sapiens) (UniProt Q12791+Q2I0M4). Described as above. The following applies: U2OS BacMam BK variants, F380Y/Slo1WT/gamma1, at 30 µM.
Chain of Calcium-activated potassium channel subunit alpha-1 (Homo sapiens) + Leucine-rich repeat-containing protein 26 (Homo sapiens) (Q2I0M4 whole entry, looked up, one chain of several): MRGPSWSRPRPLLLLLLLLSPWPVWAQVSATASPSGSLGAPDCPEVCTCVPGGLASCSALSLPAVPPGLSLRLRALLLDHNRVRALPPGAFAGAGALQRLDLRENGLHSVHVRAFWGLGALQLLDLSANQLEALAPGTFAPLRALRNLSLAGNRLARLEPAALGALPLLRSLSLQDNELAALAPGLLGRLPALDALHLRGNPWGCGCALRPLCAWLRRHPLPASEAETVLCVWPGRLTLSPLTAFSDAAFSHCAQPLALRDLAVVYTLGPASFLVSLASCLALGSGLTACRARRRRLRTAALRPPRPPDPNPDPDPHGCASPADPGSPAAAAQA
As to `O=C1N=C(O)CN1N=Cc1ccc(-c2ccc([N+](=O)[O-])cc2)o1`, the log fold change Tl+ flux was 0.0789.

Regarding `CC(=O)O[C@@]12CO[C@@H]1C[C@H](O)[C@@]1(C)C(=O)[C@H](O)C3=C(C)[C@@H](OC(=O)[C@H](O)[C@@H](NC(=O)OC(C)(C)C)c4ccccc4)C[C@](O)([C@@H](OC(=O)c4ccccc4)[C@H]21)C3(C)C`, the log fold change Tl+ flux is -0.035. For the molecule `CC1c2cccc(O)c2C(O)=C2C(=O)[C@]3(O)C(O)=C(C(N)=O)C(=O)[C@@H](N(C)C)[C@@H]3C[C@@H]21` (some centres not stated), the log fold change Tl+ flux is 0.011. Still for that read-out and setting: the figure for `CO[C@H]1C=CO[C@@]2(C)Oc3c(C)c(O)c4c(O)c(c(C=NN5CCN(C6CCCC6)CC5)c(O)c4c3C2=O)NC(=O)C(C)=CC=C[C@H](C)[C@H](O)[C@@H](C)[C@@H](O)[C@@H](C)[C@H](OC(C)=O)[C@@H]1C` is 0.0556. `C=CC1=C(C(=O)O)N2C(=O)[C@@H](NC(=O)C(=NO)c3csc(N)n3)[C@H]2SC1`: the log fold change Tl+ flux is -0.00804.

Take `C[C@H]1O[C@@H](O[C@H]2[C@@H](O)C[C@H](O[C@H]3[C@@H](O)C[C@H](O[C@H]4CC[C@@]5(C)[C@H](CC[C@@H]6[C@@H]5C[C@@H](O)[C@]5(C)C(C7=CC(=O)OC7)CC[C@]65O)C4)O[C@@H]3C)O[C@@H]2C)C[C@H](O)[C@@H]1O` (some centres not stated): the log fold change Tl+ flux was -0.00567. Turning to `CON=C(C(=O)N[C@@H]1C(=O)N2C(C(=O)O)=C(COC(N)=O)CS[C@H]12)c1ccco1`, the log fold change Tl+ flux was -0.0114. Turning to `Cc1cc(=O)oc2cc(NC(=O)C3CCC(=O)N3)ccc12` (configuration not stated), the log fold change Tl+ flux was -0.00524.

For the molecule `N[C@@H](C(=O)N[C@@H]1C(=O)N2C(C(=O)O)=C(CSc3cn[nH]n3)CS[C@H]12)c1ccc(O)cc1` (tested in a mixture with another compound), the log fold change Tl+ flux is 0.0418.

`CN1CCN2c3ncccc3Cc3ccccc3[C@@H]2C1`: the log fold change Tl+ flux was -0.00307. The same measure, in the same setting: the figure for `C=CC[C@@H]1C=C(C)C[C@H](C)C[C@H](OC)[C@H]2O[C@@](O)(C(=O)C(=O)N3CCCC[C@H]3C(=O)O[C@H](/C(C)=C/[C@@H]3CC[C@@H](O)[C@H](OC)C3)[C@H](C)[C@@H](O)CC1=O)[C@H](C)C[C@@H]2OC` is 0.0458. With `CO[C@H]1C=CO[C@@]2(C)Oc3c(C)c(O)c4c(O)c(c5c(c4c3C2=O)NC2(CCN(CC(C)C)CC2)N=5)=NC(=O)C(C)=CC=C[C@H](C)[C@H](O)[C@@H](C)[C@@H](O)[C@@H](C)[C@H](OC(C)=O)[C@@H]1C`, the log fold change Tl+ flux was -0.0288. Take `CN(C)S(=O)(=O)c1ccc2c(c1)/C(=C\CCN1CCNCC1)c1ccccc1S2`: the log fold change Tl+ flux was -0.0624. As for `CCC(=O)NS(=O)(=O)c1ccc(-c2c(-c3ccccc3)noc2C)cc1`, the log fold change Tl+ flux was 0.0287. On the same count and under the same terms, for `C[C@]12C=CC(=O)C=C1CC[C@@H]1[C@@H]2[C@@H](O)C[C@@]2(C)[C@H]1CC[C@]2(O)C(=O)COC(=O)CCC(=O)O` the value was -0.00445. For `CN(C)CC/C=C1/c2ccccc2COc2ccccc21`, the log fold change Tl+ flux was 0.0355.

Regarding `CC(=O)NCCCCCCNC(C)=O`, the log fold change Tl+ flux is 0.0164. For `CO[C@H]1C=CO[C@@]2(C)Oc3c(C)c(O)c4c(O)c(c5c(nc6cc(C)ccn65)c4c3C2=O)NC(=O)C(C)=CC=C[C@H](C)[C@H](O)[C@@H](C)[C@@H](O)[C@@H](C)[C@H](OC(C)=O)[C@@H]1C`, the log fold change Tl+ flux was -0.124 (active). With `CO[C@H]1O[C@@H]2O[C@@]3(C)CC[C@H]4[C@H](C)CC[C@@H]([C@H]1C)[C@@]24OO3`, the log fold change Tl+ flux was -0.00699. As to `CC(C)CC(NC(=O)C(COC(C)(C)C)NC(=O)C(Cc1ccc(O)cc1)NC(=O)C(CO)NC(=O)C(Cc1c[nH]c2ccccc12)NC(=O)C(Cc1cnc[nH]1)NC(=O)C1CCC(=O)N1)C(=O)N[C@@H](CCCN=C(N)N)C(=O)N1CCCC1C(=O)NNC(N)=O` (some centres not stated), the log fold change Tl+ flux was -0.0112. As to `COCCCCC(=NOCCN)c1ccc(C(F)(F)F)cc1`, the log fold change Tl+ flux is -0.0791.

Regarding `CO[C@H]1/C=C/O[C@@]2(C)Oc3c(C)c(O)c4c(O)c(c(C=NN5CCN(C6CCCC6)CC5)c(O)c4c3C2=O)NC(=O)/C(C)=C\C=C\[C@H](C)[C@H](O)[C@@H](C)[C@@H](O)[C@@H](C)[C@H](OC(C)=O)[C@@H]1C`, the log fold change Tl+ flux was 0.0279. Take `O=C1CN(N=Cc2ccc([N+](=O)[O-])o2)C(=O)N1`: the log fold change Tl+ flux was 0.0181.

`C=CC1=C(C(=O)O)N2C(=O)[C@@H](NC(=O)C(=NOCC(=O)O)c3csc(N)n3)[C@H]2SC1`: the log fold change Tl+ flux was 0.111 (active). Still for that read-out and setting: for `COc1cc(N)c(Cl)cc1C(=O)N[C@@H]1CCN(CCCOc2ccc(F)cc2)C[C@@H]1OC` the value was -0.0526; for `COCC1=C(C(=O)OC(C)OC(=O)OC(C)C)N2C(=O)[C@@H](NC(=O)C(=NOC)c3csc(N)n3)[C@H]2SC1` (some centres not stated), 0.0109.
